According to PubChem BioAssay AID687001 (Broad Institute, 2013):
Potency and affinity values are given separately. Active and inactive are the calls of the source.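 The calls were made as follows: active = signal-lowering compounds whose fitted half-maximal concentration is at or below twice the top tested dose in every run; inconclusive = runs disagree, flat 30 to 70% inhibition, or poor curve fit; inactive = the rest.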

These compounds were tested against Protein S100-A4 (Homo sapiens) (UniProt P26447) (assay: S100A4-myosin IIA binding inhibitor potency, dose response, biochemical, fluorescence polarization, cherry-picked hits (AID 687001)). Details: FP, S100A4/TAMRA-myosin IIA peptide binding; series mostly up to 11 µM.
Protein S100-A4 (Homo sapiens), sequence (P26447 whole entry, looked up): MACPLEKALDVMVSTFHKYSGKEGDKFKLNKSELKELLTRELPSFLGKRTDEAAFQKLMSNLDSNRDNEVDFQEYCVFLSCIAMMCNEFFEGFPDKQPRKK

outcome, inactive:
C[C@@H]1CN([C@H](C)CO)C(=O)c2cc(C3=CCCC3)cnc2O[C@@H]1CN(C)Cc1ccc(F)cc1
O=C(CC1C[C@H](C(=O)N2CCCCC2)[C@@]2(CCc3ccccc3)c3[nH]c4ccccc4c3CCN2C1=O)NCCC1=CCCCC1 (some centres undefined)
COc1ccc2c(CN3CCCC3)cc(=O)oc2c1
O=C(CCN1CCCCC1)N[C@H]1CC[C@@H](CCNS(=O)(=O)c2ccc(Cl)cc2)O[C@H]1CO
CO[C@@H]1CC[C@H]2CCOc3c(C#N)cccc3C(=O)N(C)C[C@H](C)C(=O)N(C)C[C@H]1O2
C[C@@H]1CN([C@@H](C)CO)C(=O)c2cc(/C=C/c3ccccc3)cnc2O[C@H]1CN(C)S(=O)(=O)c1cccs1
COc1cccc(-c2ccc3n(c2=O)C[C@H]2[C@H](CO)[C@@H](C(=O)N4CCOCC4)N[C@@H]32)c1
CC(OCCN(C)C)C(=O)C12CC3CC(CC(C3)C1)C2 (centres undefined)
COC(=O)c1ccc(NC(=O)C2CCCN2C(=O)Nc2cccc(C(C)=O)c2)cc1 (centres undefined)
O=C(c1cc2c(s1)-c1ccccc1S(=O)(=O)C2)N1CCN(Cc2ccccc2)CC1
C[C@H](CO)N1C[C@H](C)[C@@H](CN(C)Cc2cccc(F)c2)Oc2ncc(C#C[C@@H](C)O)cc2C1=O
C[C@@H]1CN([C@H](C)CO)S(=O)(=O)c2ccc(-c3cccnc3)cc2O[C@@H]1CN(C)C(=O)CC1CC1
CC1(C)CC2CC(C)(CN2/C=N/c2sc3c(c2C#N)CC(C)(C)NC3(C)C)C1 (centres undefined)
COC(=O)[C@]12CCCCC=C1N(Cc1ccc(Cl)cc1Cl)C(=O)[C@H](CC(=O)N1CCCC1)C2
CCCCCC(=O)Nc1ncc2c(n1)CC(c1cccs1)CC2=O (centres undefined)
O=C(c1ccc(N2C(=O)CCC2=O)cc1)N1CCCSC1=Nc1ccccc1
O=C(NCCc1ccncc1)Nc1ccc(F)cc1
CCN(CC)C(=O)Oc1ccc2c(c1)O/C(=C\c1ccco1)C2=O
CN(C)S(=O)(=O)c1ccc(NC(=O)CN2CCN(c3ccccn3)CC2)cc1
CC(C)(C)C1CCSC2=NCCC[C@]2(c2ccccc2)C1 (some centres undefined)
NS(=O)(=O)c1ccc(NC(=O)COC(=O)CCCN2C(=O)c3cccc4cccc(c34)C2=O)cc1
COc1ccc(NC(=O)Nc2ccc3c(c2)C(=O)N([C@H](C)CO)C[C@H](C)[C@H](CN(C)Cc2ccc(C(F)(F)F)cc2)OCCCC[C@H](C)O3)cc1
COc1ccc(Cl)cc1S(=O)(=O)n1ccnc1
Cc1cc(Nc2cccc(F)c2)cc(=O)n1-c1cccc(F)c1
COc1cccc(-c2ccc([C@H]3[C@H](CO)N4CCCCN(CC5CC5)C[C@@H]34)cc2)c1
CCC1CN(C(=O)N2CCC(C(=O)NCCc3ccc(OC)c(OC)c3)CC2)c2ccccc2O1 (centres undefined)
COc1ccc(NC(=O)N(C)C[C@H]2Oc3ccc(N(C)C)cc3C(=O)N([C@@H](C)CO)C[C@@H]2C)cc1
Cc1cccc2sc(NC(=O)C3CCN(C(=O)c4ccco4)CC3)nc12
Cc1cc2cc(C#N)c(N3CCOCC3)nc2cc1Cl
COC(=O)[C@@H]1[C@@H](CO)[C@@H]2Cn3c(cccc3=O)[C@@H]2N1CC1CCOCC1
N#Cc1ccc(-c2ccc([C@@H]3[C@@H](CO)N4C(=O)CN(C(=O)C5CC5)C[C@H]34)cc2)cc1
COC(=O)[C@@]12C[C@@H](CC(=O)N3CCN(C(=O)c4ccco4)CC3)C(=O)N(CCc3ccc(OC)c(OC)c3)C1=CCC(C)(C)C2
CC(C)n1c(CNC(=O)c2ccccc2F)nnc1SCC(=O)c1ccc(F)cc1
CCc1ccc(C(=O)NNC(=O)c2cccc(N3C(=O)CCC3=O)c2)cc1
CO[C@H]1CN(C)C(=O)c2cc(NC(=O)C3CC3)ccc2OC[C@H](C)N(C(=O)CN(C)C)C[C@H]1C
CCOc1ccc(OCCNC(=O)c2cc(C3CC3)nc3c2cnn3C(C)C)cc1
COC(=O)c1cccc(NC(=O)c2ccc3c(c2)C(=O)N(Cc2cccnc2)C3=O)c1
CCCCNS(=O)(=O)c1ccc2nc(-c3cccnc3)cc(C(=O)NC(C)CC)c2c1 (centres undefined)
CCc1noc(C)c1C(=O)Nc1nc(-c2ccc(OC)cc2OC)cs1
